In all, about 68,000 sequences were measured (“fluorescence intensity (a.u.)”: median about 9,100, highest 2% from about 16,000 on). What follows is part of a selection rich in the highest values, with near analogues and random picks from the rest.
biological target: OsWRKY34 (Oryza sativa, UniProt Q0JBA9 1-250); test: protein-binding microarray (RPBM); PBS, 2% BSA, 51.3 ng/ul salmon testes DNA, 50 uM zinc acetate, 200 nM TF, 25 C, 1 h; high values mean tight binding; conditions: protein: recombinant; tags: N-terminal polyhistidine and DsRed monomer fusion (pET32a); label: CyDye5-dUTP incorporated in the synthesized complementary strand; 3' TTTTT single-stranded linker to array surface; dsDNA, one strand shown
Sequence (Q0JBA9 entry or part of it): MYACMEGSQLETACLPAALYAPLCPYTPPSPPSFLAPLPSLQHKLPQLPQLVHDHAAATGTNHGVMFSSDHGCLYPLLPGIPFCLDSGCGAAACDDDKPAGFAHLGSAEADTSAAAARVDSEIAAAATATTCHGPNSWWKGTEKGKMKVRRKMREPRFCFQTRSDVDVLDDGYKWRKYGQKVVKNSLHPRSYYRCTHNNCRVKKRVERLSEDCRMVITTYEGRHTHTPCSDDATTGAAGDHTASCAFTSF
Summary of the method: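 Binding signal is reported as fluorescence intensity per feature (arbitrary units) from an Axon 4000B scanner. Incubation used 200 nM of each Ni–NTA-purified, N-terminally polyhistidine- and DsRed-fused transcription factor from E. coli BL21-CodonPlus on a double-stranded custom Agilent array for 1 h at 25 °C, with 50 µM zinc acetate in the buffer, followed by washing.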

Sequence | binding signal
TTCTTCTAGAGGAGGAGGAGGCGGCGGGGCGGCGGGCGAGCGGAGTCACCTAGTGCAG | 17300 fluorescence intensity (a.u.)
CTTCTGCTTCTGGTTCTGGTTCGCCTTCCTAGTTCCTACCCGGAGTCACCTAGTGCAG | 8330 fluorescence intensity (a.u.)
CATCCTTCTCCGCGGCCATTTCTTGGAGCAAATCTCATTTCGGAGTCACCTAGTGCAG | 8420 fluorescence intensity (a.u.)
TATTGTCTGGGGTTTGCTTATTGGCTTTTCAGGCCATGTCCGGAGTCACCTAGTGCAG | 9320 fluorescence intensity (a.u.)
TATATATATATATATATATATATTCACAAATTATTTTTCACGGAGTCACCTAGTGCAG | 23500 fluorescence intensity (a.u.)
GTAATTTAATGTTCATTATGGTGTTTCTTAATTGTTTTTTCGGAGTCACCTAGTGCAG | 9320 fluorescence intensity (a.u.)
CCGAAGCGTCATCGCCGGTGGCCGTATCTTCTGCGTTGACCGGAGTCACCTAGTGCAG | 15300 fluorescence intensity (a.u.)
CCTTGTATTCGGCCCGCACACGCCAACCTGTCCTGTTCTGCGGAGTCACCTAGTGCAG | 9600 fluorescence intensity (a.u.)
CTGTAGTTGCCTTTGTTGGTCTTGGTTTTGCTGTTCTGGTCGGAGTCACCTAGTGCAG | 9910 fluorescence intensity (a.u.)
AAAAATATATCCAAGCAAATTCACACAGTCAAGTTCACTCCGGAGTCACCTAGTGCAG | 14800 fluorescence intensity (a.u.)
GGCCATCATCATTTGTTCCTCATCTTACTCTAGCTTCTCCCGGAGTCACCTAGTGCAG | 9470 fluorescence intensity (a.u.)
GCGCGGCGCGGCGGGACGGGGTGGGGCGAGGGCAGCAGCGCGGAGTCACCTAGTGCAG | 8520 fluorescence intensity (a.u.)
GGAGTTCGTGGGGACGTTCATCCTCATCTTCTTCGCGACGCGGAGTCACCTAGTGCAG | 9260 fluorescence intensity (a.u.)
CAACCTCTTGCTAACTTTCCTTTGAGTCTATCTCTCTCATCGGAGTCACCTAGTGCAG | 10700 fluorescence intensity (a.u.)
TTAAATGAGTGTTGACTTTTCGTATAACGTTTGACCATTTCGGAGTCACCTAGTGCAG | 14600 fluorescence intensity (a.u.)
TAAGATAAACGGTCAAACATTTGCTAAAAAGTCAACGGTGCGGAGTCACCTAGTGCAG | 17300 fluorescence intensity (a.u.)
GGAGGAGGAGCTAGGGTTTCGGATGGGAGGAGGAGGAGGGCGGAGTCACCTAGTGCAG | 8800 fluorescence intensity (a.u.)
TCCGCTGCCTTCGATTCTTGGTAAGCCCCTAATTCTCCTTCGGAGTCACCTAGTGCAG | 8420 fluorescence intensity (a.u.)
CCGTTTCAAAATGTTTGACACCGTTGACTTTTTAGTACGTCGGAGTCACCTAGTGCAG | 21100 fluorescence intensity (a.u.)
CTGATGTCTGAACGACTGTACCCGACGTTGTTGATTGCTTCGGAGTCACCTAGTGCAG | 9820 fluorescence intensity (a.u.)
TGAGGTGAGGGCAGGGGCAGGGGCAGGGCGGACTGGCCAACGGAGTCACCTAGTGCAG | 8680 fluorescence intensity (a.u.)
TGTTCGGTGGGCGAGGAGAGGAGTGGGTGGGAGTGGACTGCGGAGTCACCTAGTGCAG | 8780 fluorescence intensity (a.u.)
AGGGAGGCGTAGGTTGTGGTCGTTGTTGCGGTTTGGAGTTCGGAGTCACCTAGTGCAG | 8250 fluorescence intensity (a.u.)
